Compounds with a hit are over-represented: about 4% of the library has one in this group of screens.
Casp7 inh: blocks human caspase-7 allosterically or competitively; P55210; recombinant caspase-7, Ac-DEVD-AFC fluorescence rate; Potency, µM (highest dose often 57.5 µM), for inactives: at the top dose activity change, negative = inhibition, usual class: inhibitors; hit rate 0.02% among 75,000; AID 889; active = well fitted inhibition curve with a large enough effect in the main read-out, with a control signal flat, not every such curve was filed as active; inconclusive = small, poorly fitted or top-dose-only effect, or a change in a side signal; also: % of control where 0% means no effect
Caspase-1 inhib: caspase-1 (human) inhibition, allosteric or competitive. Caspase-1 enzyme, Ac-WEHD-AFC fluorogenic rate. AID 900. Potency, µM (doses to about 57.5 µM), for inactives: top-dose activity change, negative = inhibition, actives largely listed as inhibitors. P29466. hit rate 0.03% among 75,000;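 also: plate controls were vehicle for no effect and no substrate for full effect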
Tau filament bind: binders of human tau filaments; hit rate 2% among 71,000; Potency, µM (titrated, usually from 57.1 µM), for inactives: top-dose activity change, negative = inhibition; recombinant tau filaments, thioflavin S fluorescence, 15 h; filaments grown with octadecylsulfate alongside compound;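 also: % is scaled to controls: 0 for no effect and ±100 for the full control effect; actives lower thioflavin S fluorescence by blocking filaments or displacing dye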
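ThS-based fibril read: tau 1 uM final, inducer ODS 30 uM final, 37 C for 15 h, ex 450/em 510 nm.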
Luciferase inh: firefly luciferase inhibition; P08659; purified firefly luciferase, luminescence, 8 min; Potency, µM (doses to about 57.1 µM), for the others: top-dose activity change, negative = inhibition, actives largely listed as inhibitors; hit rate 2.2% among 72,000; AID 411; also: % is scaled to controls: 0 for no effect and ±100 for the full control effect; nearly all actives have a fitted effect of over 40% in size
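Luminescence read-out after 8 min at room temperature; enzyme reaction used luciferin plus 10 uM ATP (linear range) in imidazole buffer pH 7.2 with KCl, MgCl2, Tween 20 and BSA. Each sample was run as a titration.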
Bst PK mod: alters activity of Bacillus stearothermophilus pyruvate kinase. purified pyruvate kinase, luminescence ATP production; ribose 5-phosphate activator present at AC10. Potency, µM. hit rate 1.2% among 51,000; in the data active = potency below about 11 µM; inconclusive = mostly about 12 µM to 25 µM;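 the screen sought inhibitors and activators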;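 also: scaled between full activation by ribose 5 phosphate and full inhibition by luteolin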
* hit, by the source's call; ! = not active in a repeat; [ ] = remark or other dose. Unless noted, calls follow the shape of the dose curve; as a rule, active = well fitted curve in the direction sought with a large enough effect; inconclusive = small, poorly fitted or top-dose-only effect, or another doubt; inactive = no such curve, though single readings can be large; an effect the other way counts as inactive or inconclusive. Potency is read from the fitted curve at half-maximal effect.

Results for Cc1cc(C)nc(N(C#N)CC(=O)N2CCC(C(N)=O)CC2)n1 ?
Casp7 inh: 0%; Caspase-1 inhib: -2%; Tau filament bind: 8%; Luciferase inh: 7.9µM*; Bst PK mod: inconclusive

How did CC(C)Nc1oc(-c2cccc3ccccc23)nc1C#N do in these assays?
Casp7 inh: inconclusive; Tau filament bind: 36%; Luciferase inh: 20µM*; Bst PK mod: >57

What do the screens show for `CCSC1=C(C#N)C2(CCCCC2)C(C#N)=C(N)N1`?
Casp7 inh: 4%; Caspase-1 inhib: -3%; Tau filament bind: 3%; Luciferase inh: 16µM*; Bst PK mod: inactive

How did CC(=O)N1C2(C=CC1(C)C(=O)NCCN1CCOCC1)CCCCC2 (centres undefined) do in these assays?
Casp7 inh: -4%; Caspase-1 inhib: 1%; Tau filament bind: 8%

How did O[C@H](CN1CCN(c2cccc(Cl)c2)CC1)C(c1ccccc1)c1ccccc1 do in these assays?
Casp7 inh: -2%; Caspase-1 inhib: -1%; Tau filament bind: 40µM*!; Luciferase inh: -1%

Results for O=C(Nc1cnc2ccccc2c1)c1cccnc1 ?
Casp7 inh: 0%; Caspase-1 inhib: 3%; Tau filament bind: -17%; Luciferase inh: -28%

How did CSc1ncnc2c1ncn2[C@@H]1O[C@@H](CO)[C@H](O)O[C@@H]1O do in these assays?
Casp7 inh: 2%[11.5 µM]; Caspase-1 inhib: -1%[11.5 µM]; Tau filament bind: -2%[11.4 µM]; Luciferase inh: 2%[11.4 µM]

What do the screens show for `O=C(N=c1nc2ccccn2s1)c1ccccc1`?
Casp7 inh: -1%; Caspase-1 inhib: 2%; Tau filament bind: -8%; Luciferase inh: 0.79µM*; Bst PK mod: 1.1*

Results for O=c1c(O)c(-c2ccc(O)cc2)oc2cc(O)cc(O)c12 ?
Casp7 inh: -8%; Caspase-1 inhib: -3%; Tau filament bind: 32µM*!; Luciferase inh: 1%[11.4 µM]

How did COc1ccccc1C(=O)Nc1ccc2c(c1)OCCO2 do in these assays?
Casp7 inh: 1%; Caspase-1 inhib: 0%; Tau filament bind: -8%; Luciferase inh: 16µM*; Bst PK mod: inactive

How did O=C(c1cc(-c2cccc(O)c2)on1)N1CCOCC1 do in these assays?
Casp7 inh: 1%; Caspase-1 inhib: 0%; Tau filament bind: -4%; Luciferase inh: 13µM*

What do the screens show for `O=C(c1ccc(Cl)c(Cl)c1)N(Cc1ccco1)c1ccc(O)cc1`?
Casp7 inh: 13µM*; Caspase-1 inhib: 0%; Tau filament bind: -10%; Luciferase inh: 3%; Bst PK mod: inconclusive

What do the screens show for `Cc1cccc(-n2ncc3c(NC4CCCCC4)ncnc32)c1`?
Casp7 inh: -7%; Caspase-1 inhib: -7%; Tau filament bind: 53%; Luciferase inh: 10µM*

How did Cc1ccccc1-n1c(=O)cc(N2CCC3(CC2)OCCO3)[nH]c1=O do in these assays?
Casp7 inh: 2%; Caspase-1 inhib: -1%; Tau filament bind: 9%; Luciferase inh: 1%; Bst PK mod: >57

How did CCOc1ccc(-c2cnc(SCC(N)=O)nc2N)cc1 do in these assays?
Casp7 inh: -1%; Caspase-1 inhib: 0%; Tau filament bind: 4%; Luciferase inh: 0%; Bst PK mod: 10*

How did Cc1cccc(OCC(=O)Nc2ccc3c(c2)OCCO3)c1 do in these assays?
Casp7 inh: -2%; Caspase-1 inhib: 0%; Tau filament bind: -4%; Luciferase inh: 13µM*; Bst PK mod: inactive

How did Cc1nc2cncnc2n(Cc2ccccc2)c1=O do in these assays?
Casp7 inh: 0%; Caspase-1 inhib: 1%; Tau filament bind: -28%; Luciferase inh: 2%[11.4 µM]

What do the screens show for `COc1cc(=O)n(C)c2c(OCC(O)C(C)(C)O)cccc12` (centres undefined)?
Casp7 inh: -1%; Caspase-1 inhib: -1%

Results for CCN=C(N)CSS(=O)(=O)O ?
Casp7 inh: 1%[11.5 µM]; Caspase-1 inhib: -2%[11.5 µM]; Tau filament bind: -9%[11.4 µM]; Luciferase inh: 0%[11.4 µM]

Results for COc1ccc(OCC(=O)Nc2ccc3c(c2)nc(CCN2CCOCC2)n3C)cc1 ?
Casp7 inh: -7%; Caspase-1 inhib: -2%; Tau filament bind: -18%; Luciferase inh: 25µM*; Bst PK mod: inactive

How did O=C(Nc1nc(-c2cccs2)cs1)c1ccc(Cl)s1 do in these assays?
Casp7 inh: -15%; Caspase-1 inhib: -11%; Tau filament bind: 67%; Luciferase inh: -15%

What do the screens show for `NCCNc1ncnc2ccc(Cl)cc12`?
Casp7 inh: 0%[11.5 µM]; Caspase-1 inhib: 0%[11.5 µM]; Tau filament bind: 0%[11.4 µM]; Luciferase inh: 2%[11.4 µM]

Results for Cc1ccc(N)cc1O ?
Casp7 inh: -26%; Caspase-1 inhib: inconclusive; Tau filament bind: 4%

What do the screens show for `COc1ccc(OCc2cccc(C(=O)O)c2)cc1`?
Casp7 inh: 2%; Caspase-1 inhib: 1%; Tau filament bind: 6%; Luciferase inh: 2µM*; Bst PK mod: 1.2*

Results for Cc1cc(C(=O)Nc2nc3c(s2)CCCC3)no1 ?
Casp7 inh: 1%[0.00368 µM]; Caspase-1 inhib: 2%; Tau filament bind: 6%; Luciferase inh: 25µM*; Bst PK mod: inactive

How did Nc1[nH]nc2nc3ccccc3nc12 do in these assays?
Casp7 inh: 0%; Caspase-1 inhib: -2%; Tau filament bind: 40µM*; Luciferase inh: 2%

How did OB(O)O do in these assays?
Casp7 inh: 0%; Caspase-1 inhib: 0%; Tau filament bind: -2%

Results for N#C/C(=C(\O)C(=O)O)c1ccc(-c2cccc3ccccc23)cc1 ?
Casp7 inh: 3%[11.5 µM]; Caspase-1 inhib: -1%[11.5 µM]; Tau filament bind: -5%[11.4 µM]; Luciferase inh: 1%[11.4 µM]

Results for Cc1nn(-c2ccccc2)c2c1C(c1cccnc1)N1C=C(S(=O)(=O)N3CCCCC3)C=CC1=N2 (centres undefined) ?
Casp7 inh: -3%; Caspase-1 inhib: -2%; Tau filament bind: 16µM*; Luciferase inh: 2%; Bst PK mod: >57

What do the screens show for `O=c1cc(Nc2ccc3c(c2)OCO3)[nH]c(=O)n1-c1ccc(Br)cc1`?
Casp7 inh: -10%; Caspase-1 inhib: -2%; Tau filament bind: 16µM*; Luciferase inh: -4%; Bst PK mod: >57

What do the screens show for `COc1ccc(-c2nnc(Nc3nc4c(OC)cccc4s3)o2)cc1`?
Casp7 inh: -20%; Caspase-1 inhib: -3%; Tau filament bind: 421%; Luciferase inh: 10µM*; Bst PK mod: >57

How did CC(C)CN(C(=O)c1ccc(=O)n(C)n1)c1nc2ccccc2s1 do in these assays?
Casp7 inh: -3%; Caspase-1 inhib: -1%; Tau filament bind: 25µM*; Luciferase inh: 1%; Bst PK mod: >57

How did CC1CN(c2nn3c(=O)c4ccccc4nc3c3ccccc23)CC(C)O1 (centres undefined) do in these assays?
Casp7 inh: 1%; Caspase-1 inhib: 0%; Tau filament bind: 22%; Luciferase inh: 1%; Bst PK mod: inconclusive
